The values that follow come from PubChem BioAssay (NCATS).

Structures are written as SMILES. Inconclusive results are not listed. Values without a mark were called inactive. Activity calls are given as the source filed them. Calls follow the shape of the dose curve; as a rule, active = well fitted cell-killing curve with a large enough effect; inconclusive = small, poorly fitted or top-dose-only effect, or effect the other way; inactive = no such curve, though single readings can be large or run the other way.

Assay [1] in a line: Viability qHTS for spleen associated tyrosine kinase inhibitor (SYKi) naive MV4-11 cells (AID 1963823). Also: nearly all actives have a fitted effect of over 40% in size. The gist of the method:
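Cells: MV4-11, SYK inhibitor naive, 500 per well. Treatment: library compounds, 72 hr, 37 C, 5% CO2. Read-out: CellTiter-Glo luminescence after 10 min RT.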
Background: Quantitative high-throughput screening tests each substance at several concentrations.

The nature of assay [2]: Viability qHTS for spleen associated tyrosine kinase inhibitor (SYKi) drug resistant MV4-11 cells (AID 1963824). Also: nearly all actives have a fitted effect of over 35% in size. The gist of the method: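 SYK-inhibitor-resistant MV4-11 AML cells were seeded at 500 per well onto compound and cultured 72 hours (37 °C, 5% CO2). CellTiter-Glo was then added, and after 10 min at room temperature, luminescence gave viability.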
Potency is read from the fitted curve at half-maximal effect.

Consider `C/C=C/C1=CC2=C(CO1)C(=O)C(C)(OC(=O)c1c(C)cc(O)cc1OC)C(O)C2` (centres undefined), for which the figures for the Potency in assay [1] and in assay [2] were 5.7 µM (active) and 5.08 µM (active), respectively.

Regarding `COc1cc([C@H]2OC[C@](O)(Cc3ccc(O[C@@H]4O[C@H](CO)[C@@H](O)[C@H](O)[C@H]4O)c(OC)c3)[C@@H]2CO)ccc1O`, the Potency result in assay [1] and in assay [2] was “inactive” in each case.

Consider `Cc1onc(-c2c(F)cccc2Cl)c1C(=O)N[C@@H]1C(=O)N2[C@@H]1SC(C)(C)[C@@H]2C(=O)O`, for which, in assay [1], the Potency entry was “inactive”. In assay [2], the Potency was 13 µM (active).

Turning to `COc1ccnc2[nH]cc(C(=O)C(=O)N3CCN(C(=O)c4ccccc4)CC3C)c12` (centres undefined), the Potency entry in assay [1] and in assay [2] was “inactive” in each case.

Take `CC1(C)CC[C@]2(C(=O)O)[C@H](O)C[C@]3(C)C(=CCC4[C@@]5(C)CC[C@H](O[C@@H]6O[C@H](CO[C@@H]7OC[C@H](O)[C@H](O)[C@H]7O[C@@H]7OC[C@@H](O)[C@H](O)[C@H]7O)[C@@H](O)[C@H](O)[C@H]6O[C@@H]6O[C@H](CO)[C@@H](O)[C@H](O)[C@H]6O)C(C)(C)C5CC[C@]43C)[C@@H]2C1` (some centres undefined): the viability (% of control) in assay [1] was 92.2% [at 9.25 µM]. In assay [2], the viability, % of control was 103% [at 9.25 µM].

Turning to `CC(C)=CC/C=C(/C)[C@H]1CC[C@]2(C)[C@@H]1[C@H](O)CC1[C@@]3(C)CC[C@H](O)C(C)(C)[C@@H]3[C@@H](O[C@@H]3O[C@H](CO)[C@@H](O)[C@H](O)[C@H]3O[C@@H]3O[C@@H](C)[C@H](O)[C@@H](O)[C@H]3O)C[C@]12C` (some centres undefined), the Potency result in assay [1] and in assay [2] was “inactive” each time.

On to `C/C=C(\C)C(=O)OC1C(C)C2(O)C(C=C(CO)CC3(O)C(=O)C(C)=CC32)C2C(C)(C)C12OC(=O)C(C)C` (centres undefined), for which the Potency was 0.02 µM (active) in assay [1] and 0.008 µM (active) in assay [2].

For the compound `CN1CC[C@@H](c2c(O)cc(O)c3c(=O)cc(-c4ccc(C(F)(F)F)cc4Cl)oc23)[C@@H]1CO`, the Potency in assay [1] was 16.4 µM (active); in assay [2], 18.4 µM (active).

Regarding `COc1cc2nc(N3CCCC3)nc(NCCCCCN3CCCC3)c2cc1OC`, the Potency in assay [1] was 1.3 µM (active); in assay [2], 2.59 µM (active).

As for `COc1ccc(CN2CCN(CCCSc3cc(C(C)(C)C)c(O)c(C(C)(C)C)c3)CC2)c(OC)c1OC`, the Potency in assay [1] and in assay [2] was 3.48 µM (active) in each case.

With `COC(=O)[C@]1(C)CCC[C@@]2(C)[C@@H]3CC[C@@H]4C[C@@]3(CC[C@@H]21)C[C@H]4C(=O)O`, the Potency entry in assay [1] and in assay [2] was “inactive” each time.

For `CC(=O)O[C@H]1[C@@H](O)[C@H](O[C@H]2[C@@H]3C=CO[C@@H](O[C@H]4O[C@@H](CO)[C@H](O)[C@@H](O)[C@@H]4O)[C@@H]3[C@@]3(CO)O[C@@H]23)O[C@@H](C)[C@@H]1OC(=O)/C=C/c1ccccc1`, the Potency entry in assay [1] and in assay [2] was “inactive” throughout.

For `CC(Sc1nc2c(cnn2-c2cccc(Cl)c2)c(=O)[nH]1)C(N)=O` (centres undefined), the Potency result in assay [1] and in assay [2] was “inactive” throughout.

As for `C/C1=C\CC[C@H](C)CCO[C@@H]2O[C@H](CO[C@@H]3OC[C@](O)(COC1=O)[C@H]3O)[C@@H](O)[C@H](O)[C@H]2O`, the Potency result in assay [1] and in assay [2] was “inactive” in each case.

As to `COCc1c(Cl)ccc2c1CC[C@H]2c1ncc[nH]1`, the Potency entry in assay [1] and in assay [2] was “inactive” in each case.

Take `Cc1onc(-c2ccccc2)c1C(=O)N[C@@H]1C(=O)N2[C@@H]1SC(C)(C)[C@@H]2C(=O)O`: the Potency entry in assay [1] and in assay [2] was “inactive” in each case.

For `C=C1C(=O)O[C@H]2C1CCC(C)=C1C(=O)C=C(C)[C@@]12O` (some centres undefined), the Potency in assay [1] is 7.31 µM (active); in assay [2] it was 8.2 µM (active).

Consider `C/C=C(\C)C(=O)OC[C@H]1O[C@H](O[C@H]2O[C@H](CO)[C@@H](O)[C@H](O)[C@H]2O[C@@H]2O[C@H](CO)[C@@H](O)[C@H](O)[C@H]2O)[C@H](O[C@@H]2O[C@H](CO)[C@@H](O)[C@H](O)[C@H]2O)[C@@H](O)[C@@H]1O`, for which the Potency entry in assay [1] and in assay [2] was “inactive” in each case.

As to `C=C(C(=O)OC)C1C(O)CC2(C)C(=O)CCC(O)(CO)C2C1O` (centres undefined), the Potency entry in assay [1] and in assay [2] was “inactive” each time.

On to `C=C[C@@]12COC(=O)C(=C)[C@@H]1[C@@H](O)[C@H](C(=C)C(=O)OC)[C@@H](O)C2`, for which the Potency entry in assay [1] and in assay [2] was “inactive” in each case.

With `O=C(CCCCCCC(=O)Nc1ccc(C2OC(CSc3nc(-c4ccccc4)c(-c4ccccc4)o3)CC(c3ccc(CO)cc3)O2)cc1)NO` (centres undefined), the Potency in assay [1] was 7.31 µM (active); in assay [2], 9.2 µM (active).

Take `COc1cc(C)c(C(=O)NC2C(C)OC(OC3CCC(C)C4C3C=C(C)C3/C(C)=C\CC/C(C)=C/C5(C)C=C(C(=O)O)C(C)CC56OC(=O)/C(=C(\O)C34C)C6=O)C(O)C2(C)O)c(O)c1` (centres undefined): the viability (% of control) in assay [1] was 82.6% [at 9.25 µM]. For the same compound, in assay [2], the viability, % of control was 77% [at 9.25 µM].
